From PubChem BioAssay (EPA / NIEHS)
Active and inactive are the calls of the source. How the source made its calls: active means hit-call score of the fitted dose curve at least 0.9, where 1 is the maximum; inactive means score below 0.9.

Legend:
[1] = BSK_3C_SRB: Viability Assessment in the BioMAP Diversity Plus: 3C Assay (AID 2283023); conditions: primary human endothelial cells (HUVEC);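 further: fitted both ways against DMSO so a hit may be signal rise or drop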
Procedure, shortened: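 Absorbance at 560 nm of sulforhodamine B-stained (0.1%) total protein served as a cytotoxicity readout in human umbilical vein endothelial cells, 24 h after chemical treatment. Signal was fitted bidirectionally relative to DMSO.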

[2] = read-out: Matrix Metallopeptidase 1 (MMP1), MMP1 (gene 4312); assay: BSK_BE3C_MMP1: BioMAP Diversity Plus: BE3C Assay for Matrix Metallopeptidase 1 (MMP1) Biomarker Activity (AID 2283024); conditions: primary human bronchial epithelial cells; actives raise or lower the signal
Procedure, shortened: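 MMP1 signal, measured by ELISA after a 24 h chemical exposure of human primary bronchial epithelial cells, is analysed with bidirectional fitting using DMSO as negative control.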

[3] = BSK_3C_Vis: BioMAP Diversity Plus: 3C Assay for Morphology Visualization (AID 2283025); conditions: primary human endothelial cells (HUVEC);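 further: fitted both ways so gain or loss versus DMSO counts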
Procedure, shortened: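 Morphology read by light microscopy serves as a background control for the multiplexed 3C assay in human umbilical vein endothelial cells, taken 24 h after dosing, with DMSO as the negative control and bidirectional curve fitting.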

[4] = read-out: Pselectin, SELP (gene 6403); assay: BSK_4H_Pselectin: BioMAP Diversity Plus: 4H Assay for Pselectin Biomarker Activity (AID 2283026); conditions: primary human endothelial cells (HUVEC); actives raise or lower the signal
Procedure, shortened: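 Endothelial primary cells (human umbilical vein) are dosed, incubated 24 h, and assayed for surface P-selectin by ELISA; responses in either direction are fitted relative to the DMSO negative control.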

[5] = BSK_4H_SRB: Viability Assessment in the BioMAP Diversity Plus: 4H Assay (AID 2283027); conditions: primary human endothelial cells (HUVEC);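 further: cells exposed to compound for 24 h before staining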;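 on AC50: curves fitted both ways versus DMSO so AC50 may be loss or gain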
Procedure, shortened: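 Cytotoxicity read-out in primary human endothelial cells: after 24 h compound exposure, cells were TCA-fixed (10%), stained with 0.1% SRB and absorbance taken at 560 nm. Values fitted in both directions relative to DMSO.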

[6] = BSK_BE3C_SRB: Viability Assessment in the BioMAP Diversity Plus: BE3C Assay (AID 2283028); conditions: primary human bronchial epithelial cells
Procedure, shortened: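 Cells (human bronchial epithelial, primary) are treated with chemicals, and after 24 h the parallel cultures are fixed in 10% TCA. These are then stained with 0.1% SRB and read at 560 nm. Gain or loss of signal is fitted relative to DMSO.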

[7] = read-out: Thrombomodulin, THBD (gene 7056); assay: BSK_3C_Thrombomodulin: BioMAP Diversity Plus: 3C Assay for Thrombomodulin Biomarker Activity (AID 2283029); conditions: primary human endothelial cells (HUVEC); actives raise or lower the signal
Procedure, shortened: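 Endothelial cells from umbilical vein are dosed with test chemical and incubated 24 h. Thrombomodulin is then quantified by ELISA, with DMSO serving as negative control and activity baseline.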

[8] = read-out: Urokinase-type plasminogen activator receptor (uPAR), PLAUR (gene 5329); assay: BSK_4H_uPAR: BioMAP Diversity Plus: 4H Assay for Urokinase-type plasminogen activator receptor (uPAR) Biomarker Activity (AID 2283030); conditions: primary human endothelial cells (HUVEC); actives raise or lower the signal
Procedure, shortened: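 Cell-surface uPAR ELISA signal, measured 24 h after dosing human umbilical vein endothelial cells, was analyzed with bidirectional fitting relative to DMSO. Parallel SRB staining of total protein tracked overt cytotoxicity.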

[9] = read-out: Vascular endothelial growth factor receptor 2 (Homo sapiens) (UniProt P35968); assay: BSK_4H_VEGFRII: BioMAP Diversity Plus: 4H Assay for Vascular endothelial growth factor receptor 2 (VEGFR2) Biomarker Activity (AID 2283031); conditions: primary human endothelial cells (HUVEC); actives raise or lower the signal
Procedure, shortened: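 ELISA read-out of VEGFRII in primary human umbilical vein endothelium, taken 24 h after chemical treatment. Responses are expressed relative to DMSO, with bidirectional fitting.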

[10] = read-out: Human Leukocyte Antigen - DR isotype (HLADR), HLA-DRA (gene 3122); assay: BSK_BE3C_HLADR: BioMAP Diversity Plus: BE3C Assay for Human Leukocyte Antigen - DR isotype (HLADR) Biomarker Activity (AID 2283032); conditions: primary human bronchial epithelial cells; actives raise or lower the signal
Procedure, shortened: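 Chemicals are dosed onto BE3C bronchial epithelial cultures of human origin and left 24 h. HLA-DR is then measured by ELISA, and the endpoint is fitted in both directions using DMSO as the activity baseline.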

[11] = read-out: Vascular cell adhesion molecule 1 (VCAM1), VCAM1 (gene 7412); assay: BSK_4H_VCAM1: BioMAP Diversity Plus: 4H Assay for Vascular cell adhesion molecule 1 (VCAM1) Biomarker Activity (AID 2283033); conditions: primary human endothelial cells (HUVEC); actives raise or lower the signal
Procedure, shortened: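 Chemicals are added to primary human umbilical vein endothelial cells. After 24 h, VCAM-1 levels are measured by ELISA. Values come from bidirectional fitting referenced to DMSO.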

[12] = read-out: Interferon-gamma inducible Protein 10 (IP10), CXCL10 (gene 3627); assay: BSK_BE3C_IP10: BioMAP Diversity Plus: BE3C Assay for Interferon-gamma inducible Protein 10 (IP10) Biomarker Activity (AID 2283034); conditions: primary human bronchial epithelial cells; actives raise or lower the signal
Procedure, shortened: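 IP-10 quantified by ELISA serves as the endpoint. Cells: primary human bronchial epithelium, read 24 h after compound addition. Activity is derived by bidirectional fitting with DMSO as negative control.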

[13] = read-out: Monokine induced gamma interferon (MIG), CXCL9 (gene 4283); assay: BSK_BE3C_MIG: BioMAP Diversity Plus: BE3C Assay for Monokine induced gamma interferon (MIG) Biomarker Activity (AID 2283035); conditions: primary human bronchial epithelial cells; actives raise or lower the signal;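 further: MIG protein measured by ELISA in BE3C cultures after 24 h of dosing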
Procedure, shortened: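 ELISA quantified MIG after 24 h exposure of primary bronchial epithelial cultures, analysed in both directions relative to DMSO. Cytotoxicity tracked in parallel cultures by sulforhodamine B staining.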

[14] = read-out: Transforming growth factor beta 1 (TGFb1), TGFB1 (gene 7040); assay: BSK_BE3C_TGFb1: BioMAP Diversity Plus: BE3C Assay for Transforming growth factor beta 1 (TGFb1) Biomarker Activity (AID 2283036;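 further: TGF-b1 protein level measured by ELISA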); conditions: primary human bronchial epithelial cells; actives raise or lower the signal
Procedure, shortened: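 Bronchial epithelial primary cells are treated with test chemical, then TGF-b1 is quantified by ELISA after 24 hours. Values derive from bidirectional fitting against DMSO, with cytotoxicity checked by SRB staining in parallel cultures.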

[15] = read-out: Plasminogen activator inhibitor-1 (PAI1), SERPINE1 (gene 5054); assay: BSK_BE3C_PAI1: BioMAP Diversity Plus: BE3C Assay for Plasminogen activator inhibitor-1 (PAI1) Biomarker Activity (AID 2283037); conditions: primary human bronchial epithelial cells; actives raise or lower the signal
Procedure, shortened: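 Values derive from bidirectional fitting against DMSO baseline of PAI-1 levels, measured by ELISA in human bronchial epithelial cells 24 h after compound addition.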

[16] = read-out: urokinase plasminogen activator (uPA), PLAU (gene 5328); assay: BSK_BE3C_uPA: BioMAP Diversity Plus: BE3C Assay for urokinase plasminogen activator (uPA) Biomarker Activity (AID 2283038); conditions: primary human bronchial epithelial cells; actives raise or lower the signal;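 further: uPA protein level quantified by ELISA in cell cultures; uPA read one day after compound addition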
Procedure, shortened: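 Bronchial epithelial cells (human, primary); chemical 24 h; uPA by ELISA; bidirectional fit vs DMSO. SRB (0.1%, after 10% TCA fixation, 560 nm) in parallel cultures for cytotoxicity.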

[17] = read-out: Urokinase-type plasminogen activator receptor (uPAR), PLAUR (gene 5329); assay: BSK_BE3C_uPAR: BioMAP Diversity Plus: BE3C Assay for Urokinase-type plasminogen activator receptor (uPAR) Biomarker Activity (AID 2283039); conditions: primary human bronchial epithelial cells; actives raise or lower the signal;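 further: cells exposed to compound for one day before measurement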
Procedure, shortened: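 Steps: dose human primary bronchial epithelial cells, incubate 24 h, measure uPAR by ELISA, then fit gain- or loss-of-signal response bidirectionally relative to DMSO.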

[18] = read-out: Interleukin-6 (IL6), IL6 (gene 3569); assay: BSK_CASM3C_IL6: BioMAP Diversity Plus: CASM3C Assay for Interleukin-6 (IL6) Biomarker Activity for (AID 2283040); conditions: primary human coronary artery smooth muscle cells; actives raise or lower the signal
[19] = read-out: Tissue plasminogen activator (tPA), PLAT (gene 5327); assay: BSK_BE3C_tPA: BioMAP Diversity Plus: BE3C Assay for Tissue plasminogen activator (tPA) Biomarker Activity (AID 2283041); conditions: primary human bronchial epithelial cells; actives raise or lower the signal;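 further: tPA level quantified by ELISA one day after compound addition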
Procedure, shortened: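 Gain- or loss-of-signal in tPA, measured by ELISA, derived by bidirectional fitting against DMSO. Cells: human primary bronchial epithelial; read at 24 h after chemical dosing.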

Measured: AC50

CCCCCCCCCCC
inactive: all assays above

NCCO
inactive: all assays above

C=CCc1ccc(O)c(OC)c1
inactive: all assays above

Cc1ccc(C(C)C)c(O)c1
inactive: all assays above

O=c1c(O)c(-c2ccc(O)c(O)c2)oc2cc(O)cc(O)c12
active: [1] 15.3 µM | [3] 37.5 µM | [4] 16.6 µM | [5] 30.1 µM | [8] 33.6 µM | [10] 20 µM | [11] 26.9 µM | [18] 8.19 µM
not listed: [9]
inactive: all other assays above

CCOC(=O)C(C)(C)Oc1ccc(Cl)cc1
inactive: all assays above

Cc1ccc2ncccc2c1
inactive: all assays above

CC1(C)CC(N=C=O)CC(C)(CN=C=O)C1 (stereo not given)
active: [3] 39 µM
inactive: all other assays above

CCCc1cc(=O)[nH]c(=S)[nH]1
inactive: all assays above
